# In all, about 77,000 compounds went through this assay and about 4,600 (6%) were called active. Not shown: some 1% with an inconclusive outcome.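 How the source made its calls: active means mean inhibition above about 93%, with at least 55% of replicates each passing it (limit read from the data, passing the limit was not always enough); inconclusive means only one of those two conditions holds; inactive means neither condition holds.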 Many of the other results were omitted from the sample, so actives are more common in it than they were.
# Assay: growth inhibition of T. cruzi in host fibroblasts – cell-based, beta-gal Tulahuen parasites, NIH3T3 host, luminescence, primary screen (AID 624255)
# Conditions: T. cruzi beta-gal in NIH3T3, GalScreen luminescence, 90 h; at 8.34 µM; stronger effect = higher value
row,Compound,inhibition
1,C[C@@H]1CN([C@@H](C)CO)C(=O)c2cc(NS(=O)(=O)c3cn(C)cn3)ccc2O[C@@H](C)CCCCO[C@H]1CN(C)S(=O)(=O)c1cn(C)cn1,-14.8% (inactive)
2,CNC[C@H]1OCCCC[C@H](C)Oc2ccc(NC(=O)Nc3c(C)noc3C)cc2C(=O)N([C@H](C)CO)C[C@H]1C,104% (active)
3,CCNC(=O)C[C@@H]1CC[C@H]2[C@@H](COc3ccc(NC(=O)NC(C)C)cc3C(=O)N2C)O1,39.8% (inactive)
4,N#C[C@H]1[C@H](c2ccc(C#Cc3ccc(F)cc3)cc2)[C@@H](CO)N1C(=O)C1CCCC1,92.9% (inactive)
5,C[C@@H]1CN([C@H](C)CO)C(=O)c2cc(Br)cnc2O[C@@H]1CN(C)C(=O)Nc1ccc(F)cc1,-142% (inactive)
6,COCC(=O)N1C[C@@H]2[C@H](c3ccccc31)[C@@H](CO)N2C(=O)C1CC1,65.2% (inactive)
7,Cc1cccc(-c2ccc([C@@H]3[C@H](CO)N4CCCCN(Cc5ccncc5)C[C@@H]34)cc2)c1,92% (inactive)
8,CC(C)C#Cc1ccc2c(c1)O[C@@H](CN(C)C(=O)NC(C)C)[C@H](C)CN([C@H](C)CO)S2(=O)=O,55.8% (inactive)
9,C[C@@H]1CN([C@H](C)CO)C(=O)Cc2cc(NC(=O)CCN3CCOCC3)ccc2O[C@H]1CN(C)CC1CC1,37.8% (inactive)
10,CNC[C@@H]1OCCCC[C@@H](C)Oc2ccc(NS(C)(=O)=O)cc2C(=O)N([C@H](C)CO)C[C@@H]1C,4.76% (inactive)
11,CC(C)CC#Cc1cnc2c(c1)C(=O)N([C@H](C)CO)C[C@H](C)[C@@H](CN(C)C(=O)Cc1cccnc1)O2,3.64% (inactive)
12,CN1CCN(C(=O)C[C@H]2C[C@@H]3c4cc(NC(=O)Nc5ccc(C(F)(F)F)cc5)ccc4O[C@@H]3[C@H](CO)O2)CC1,-59.1% (inactive)
13,CC(C)C#Cc1ccc([C@@H]2[C@H]3CN(C(=O)NC(C)C)CCCCN3[C@H]2CO)cc1,43.5% (inactive)
14,COc1ccccc1NC(=O)N1C[C@H](O)COC[C@H]2O[C@H](CC(=O)NCCc3ccccc3)CC[C@@H]21,-5.34% (inactive)
15,C[C@H]1CN([C@@H](C)CO)S(=O)(=O)c2ccc(C3=CCCC3)cc2O[C@H]1CN(C)Cc1cccc(C(=O)O)c1,18.6% (inactive)
16,CN1[C@H](C(=O)N2CCc3ccccc3C2)[C@@H](CO)[C@@H]2Cn3c(ccc(-c4cncnc4)c3=O)[C@@H]21,79.8% (inactive)
17,CN(C)C(=O)[C@H]1[C@H](CO)[C@H]2Cn3c(ccc(-c4ccc(F)cc4)c3=O)[C@H]2N1C(=O)c1ccccn1,32.7% (inactive)
18,CN1c2ccc(-c3ccccc3)cc2[C@@H]2[C@@H](CCN2C(=O)c2ccccc2F)[C@@H]1CO,83.7% (inactive)
19,O=C(C1CCC1)N1CC[C@H]2[C@H](CO)Nc3ccc(-c4cccc(F)c4)cc3[C@H]21,92.4% (inactive)
20,C[C@H](CO)N1C[C@H](C)[C@H](CN(C)CC2CC2)OCCCC[C@H](C)Oc2ccc(NC(=O)c3ccncc3)cc2C1=O,29.6% (inactive)
21,CCCNC(=O)C[C@@H]1CC[C@@H]2[C@H](COc3ccc(NC(=O)c4cc(F)cc(F)c4)cc3C(=O)N2C)O1,-19.9% (inactive)

row,Compound,inhibition
1,C[C@H](O)C#Cc1ccc2c(c1)O[C@H](CN(C)C(=O)C1CC1)[C@@H](C)CN([C@H](C)CO)S2(=O)=O,13.9% (inactive)
2,CO[C@@H]1CN(C)C(=O)c2ccc(NS(=O)(=O)c3ccc(C)cc3)cc2OC[C@@H](C)N(Cc2nccs2)C[C@H]1C,41.1% (inactive)
3,OC[C@H]1[C@@H](c2ccc(-c3ccccc3F)cc2)[C@@H]2CN(Cc3ccncc3)CCCCN12,93.1% (inactive)
4,Cc1noc(C)c1S(=O)(=O)Nc1ccc2c(c1)C(=O)N([C@@H](C)CO)C[C@@H](C)[C@H](CN(C)C(=O)Nc1cccc3ccccc13)OCCCC[C@H](C)O2,72.3% (inactive)
5,C[C@@H]1CN([C@@H](C)CO)C(=O)c2cc(C#Cc3ccccc3)cnc2O[C@H]1CN(C)C(=O)c1ccccn1,108% (active)
6,COc1ccccc1C#Cc1cnc2c(c1)C(=O)N([C@@H](C)CO)C[C@H](C)[C@@H](CN(C)C(=O)CC1CC1)O2,92.8% (inactive)
7,C[C@H](CO)N1C[C@H](C)[C@H](CN(C)C(=O)Nc2ccc3c(c2)OCO3)Oc2ncc(C#Cc3cccc(F)c3)cc2C1=O,100% (active)
8,C[C@@H]1CN([C@H](C)CO)C(=O)Cc2cc(N(C)C)ccc2O[C@H]1CN(C)S(C)(=O)=O,-46% (inactive)
9,CCC(=O)Nc1ccc2c(c1)OC[C@H](C)N(Cc1ccccc1OC)C[C@@H](C)[C@@H](OC)CN(C)C2=O,32.5% (inactive)
10,CNC(=O)C[C@H]1CC[C@H]2[C@H](COc3ccc(NC(=O)Nc4cccc(C)c4)cc3C(=O)N2C)O1,12.8% (inactive)
11,C[C@@H]1CCCCO[C@H](CN(C)C(=O)CCCN(C)C)[C@H](C)CN([C@H](C)CO)C(=O)c2cc(NC(=O)CCC(F)(F)F)ccc2O1,16.6% (inactive)
12,C[C@@H]1CN([C@@H](C)CO)S(=O)(=O)c2ccc(C#Cc3ccc(F)cc3)cc2O[C@H]1CN(C)S(C)(=O)=O,113% (active)
13,O=C(C[C@H]1CC[C@@H](NC(=O)c2ccncc2)[C@@H](CO)O1)Nc1ccccc1,19.5% (inactive)
14,COc1ccccc1C(=O)Nc1ccc2c(c1)C(=O)N(C)C[C@@H](OC)[C@@H](C)CN(CC1CC1)[C@@H](C)CO2,21.2% (inactive)
15,N#C[C@H]1[C@H](c2ccc(-c3ccccc3)cc2)[C@@H](CO)N1C(=O)Cc1ccccc1,79.5% (inactive)
16,O=C(NCC1CC1)[C@@H]1[C@@H](CO)[C@@H]2Cn3c(ccc(-c4ccncc4)c3=O)[C@H]1N2Cc1nccs1,32.5% (inactive)
17,O=C(N[C@@H]1CC[C@H](CCn2cc(-c3ccccc3)nn2)O[C@H]1CO)c1cnccn1,20.6% (inactive)
18,Cc1noc(C)c1S(=O)(=O)Nc1ccc2c(c1)C(=O)N([C@@H](C)CO)C[C@@H](C)[C@H](CN(C)C(=O)Nc1cccc3ccccc13)O2,-148% (inactive)
19,COc1ccc(NC(=O)N(C)C[C@@H]2OCCCC[C@H](C)Oc3ccc(NS(=O)(=O)c4c(C)noc4C)cc3C(=O)N([C@@H](C)CO)C[C@@H]2C)cc1,52.5% (inactive)
20,COc1ccccc1C#Cc1ccc([C@H]2[C@H](CO)N3CCCCN(C(=O)C4CCC4)C[C@@H]23)cc1,109% (active)
21,C[C@H]1CCCCO[C@H](CN(C)CC2CC2)[C@@H](C)CN([C@@H](C)CO)C(=O)c2cc(NS(C)(=O)=O)ccc2O1,4.98% (inactive)

row,Compound,inhibition
1,COc1cccc(S(=O)(=O)N[C@H]2CC[C@H](CCN)O[C@H]2CO)c1,-31.7% (inactive)
2,CC(C)C#Cc1ccc2c(c1)O[C@@H](CN(C)CC1CCOCC1)[C@H](C)CN([C@H](C)CO)S2(=O)=O,91.2% (inactive)
3,CC(C)NC(=O)N(C)C[C@H]1OCCCC[C@H](C)Oc2ccc(NC(=O)Nc3ccc(C(F)(F)F)cc3)cc2C(=O)N([C@H](C)CO)C[C@@H]1C,36.4% (inactive)
4,O=C(C1CCC1)N1CCCCN2[C@H](CO)[C@H](c3ccc(-c4cccc(F)c4)cc3)[C@H]2C1,94.1% (inactive)
5,COCCNC[C@@H]1[C@H](c2ccccc2)[C@H](CO)N1c1nc(C)c(C)s1,100% (active)
6,N#C[C@@H]1[C@@H](c2ccc(C#Cc3cccc(F)c3)cc2)[C@H](CO)N1C(=O)C1CCOCC1,83.9% (inactive)
7,Cc1cccc(S(=O)(=O)N2C[C@H]3[C@@H](c4ccccc42)[C@H](CO)N3Cc2ccc3c(c2)OCO3)c1,72.7% (inactive)
8,COc1ccc(-c2ccc([C@@H]3[C@@H](CO)N4CCCCN(C(=O)NC(C)C)C[C@H]34)cc2)cc1,73.2% (inactive)
9,COc1ccc(S(=O)(=O)N2CCCCN3[C@H](CO)[C@@H](c4ccc(C#CC(C)C)cc4)[C@H]3C2)cc1,106% (active)
10,C[C@@H]1CN([C@H](C)CO)C(=O)c2cc(NS(C)(=O)=O)ccc2O[C@@H](C)CCCCO[C@H]1CN(C)S(=O)(=O)c1cn(C)cn1,104% (active)
11,O=C(C1CCCC1)N1CCCCN2[C@@H](CO)[C@H](c3ccc(-c4cccc(F)c4)cc3)[C@@H]2C1,111% (active)
12,O=C(Cc1ccncc1)NCC[C@@H]1CC[C@H](NC(=O)Nc2ccc(Cl)cc2)[C@@H](CO)O1,37% (inactive)
13,COCC(=O)N1CCCCN2[C@H](CO)[C@H](c3ccc(C#Cc4ccc(OC)cc4)cc3)[C@H]2C1,72.8% (inactive)
14,CNC(=O)C[C@H]1CC[C@H]2[C@@H](COc3ccc(NS(=O)(=O)c4ccc(F)cc4)cc3C(=O)N2C)O1,17.2% (inactive)
15,O=C(C[C@@H]1C[C@H]2c3cc(NC(=O)C4CCC4)ccc3O[C@H]2[C@@H](CO)O1)NCc1ccc2c(c1)OCO2,106% (active)
16,COc1ccc(S(=O)(=O)N2CC[C@H]3[C@@H](CO)N(C)c4ccc(C#Cc5ccccc5OC)cc4[C@H]32)cc1,52% (inactive)
17,C[C@@H]1CN([C@@H](C)CO)C(=O)c2cc(-c3ccc(F)cc3)cnc2O[C@H]1CN(C)C(=O)c1ccncc1,64.3% (inactive)
18,COCC(=O)Nc1ccc2c(c1)C(=O)N(C)C[C@@H](OC)[C@@H](C)CN(CC1CCCCC1)[C@@H](C)CO2,5.52% (inactive)
19,O=C(c1cnccn1)N1CC[C@@H]2[C@H](CO)Nc3ccc(-c4cccc(F)c4)cc3[C@@H]21,109% (active)

# — PubChem BioAssay AID624255 (Broad Institute, 2012)
